Data: PubChem BioAssay
Results filed as inconclusive are left out. Calls of active or inactive are those of the source. The limit is not given here; nearly all actives have AC50 up to about 26 µM.

Assay: JHH-DIPG-1 glioma cell viability, MIPE5.0 library, CellTiter-Glo luminescence, qHTS (AID 1347067);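 also: cells exposed to compound for 48 hours before readout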
Conditions: JHH-DIPG-1 glioma viability, CellTiter-Glo ATP luminescence

Row | SMILES | AC50 | outcome
1 | Cc1ccc2nc(NCCN)c3ncc(C)n3c2c1 | 13.2 µM (active) | –
2 | CC(C)c1cnn2c(NCc3ccccc3)cc(NCCCCCCN)nc12 | 26.3 µM (active) | –
3 | CCN(CC)CCCCNc1nc2cc(Cl)c(Cl)cc2nc1-c1ccc(-c2cccs2)s1 | 9.34 µM (active) | –
4 | CCOC(=O)[C@H]1O[C@@H]1C(=O)N[C@@H](CC(C)C)C(=O)NCCC(C)C | – | inactive
5 | C[C@]1(c2nc3c(C(N)=O)cccc3[nH]2)CCCN1 | – | inactive
6 | NC(=O)N1CCC(CC(=O)N2CCC([C@H]3c4ncc(Br)cc4CCc4cc(Cl)cc(Br)c43)CC2)CC1 | 23.5 µM (active) | –
7 | O=C1NCCc2[nH]c(-c3ccncc3)cc21 | 3.32 µM (active) | –
8 | CNC(=O)c1ccc(N2C(=S)N(c3ccc(C#N)c(C(F)(F)F)c3)C(=O)C2(C)C)cc1F | – | inactive
9 | Cn1cncc1[C@@](N)(c1ccc(Cl)cc1)c1ccc2c(c1)c(-c1cccc(Cl)c1)cc(=O)n2C | 18.6 µM (active) | –
10 | O=C(O)c1ccc2c(c1)nc(Nc1cccc(Cl)c1)c1ccncc12 | 2.95 µM (active) | –
11 | CC(C)C[C@H](NC(=O)CNC(=O)c1cc(Cl)ccc1Cl)B(O)O | 0.263 µM (active) | –
12 | CCc1ccc(C(=O)Nc2cc(CN3CCN(C)CC3)cc(C(F)(F)F)c2)cc1C#Cc1cnc2ccnn2c1 | 13.2 µM (active) | –
13 | CC1(C)CCC(c2ccc(Cl)cc2)=C(CN2CCN(c3ccc(C(=O)NS(=O)(=O)c4ccc(N[C@H](CCN5CCOCC5)CSc5ccccc5)c(S(=O)(=O)C(F)(F)F)c4)cc3)CC2)C1 | 7.42 µM (active) | –
14 | C#Cc1cccc(Nc2ncnc3cc(OCCOC)c(OCCO)cc23)c1 | 2.63 µM (active) | –
15 | CC(C)CC(=O)Nc1n[nH]c2c1CN(C(=O)C1CCN(C)CC1)C2(C)C | 4.17 µM (active) | –
16 | CCOC(CN1C(=O)[C@](CC(=O)Nc2ccc(C)cc2)(NC(=O)Nc2ccc(C)cc2)c2ccccc21)OCC | 20.9 µM (active) | –
17 | CNC(=O)Nc1ccc(-c2nc(N3CC4CCC(C3)O4)c3cnn(C4CCC5(CC4)OCCO5)c3n2)cc1 | 1.48 µM (active) | –
18 | CS[C@H]1SC[C@@H]2C(=O)N(C)[C@H](C(C)C)C(=O)OC[C@H](NC(=O)c3cnc4ccccc4n3)C(=O)N[C@H](C)C(=O)N(C)[C@H]1C(=O)N(C)[C@H](C(C)C)C(=O)OC[C@H](NC(=O)c1cnc3ccccc3n1)C(=O)N[C@H](C)C(=O)N2C | 0.00186 µM (active) | –
19 | CC(C)c1cnn2c(NCc3ccccc3)cc(N[C@@H](CO)[C@H](O)CO)nc12 | 0.417 µM (active) | –
20 | O=C(O)[C@H](Cc1c[nH]c2ccccc12)N1C(=O)c2ccccc2C1=O | – | inactive
21 | COc1ccc(F)c(F)c1C(=O)c1cnc(NC2CCN(S(C)(=O)=O)CC2)nc1N | 3.72 µM (active) | –
22 | O=C1NC(=O)C(c2cnc3ccccn23)=C1c1cn2c3c(cccc13)CN(C(=O)N1CCOCC1)CC2 | 18.6 µM (active) | –
23 | Cc1ccc(S(=O)(=O)OCC(=O)Nc2ccc(C(=O)O)c(O)c2)cc1 | – | inactive
24 | O=C(NC1CCNCC1)c1[nH]ncc1NC(=O)c1c(Cl)cccc1Cl | 1.86 µM (active) | –
25 | CC(C)C[C@H](NC(=O)CNC(=O)c1cc(Cl)ccc1Cl)B1OC(=O)CC(CC(=O)O)(C(=O)O)O1 (stereo partly drawn) | 0.235 µM (active) | –
26 | NCC(=O)Nc1ccc(-n2nc(C(F)(F)F)cc2-c2ccc3c(ccc4ccccc43)c2)cc1 | 20.9 µM (active) | –
27 | CC(C)(C)c1cc(C(C)(C)C)c(NC(=O)c2c[nH]c3ccccc3c2=O)cc1O | 14.8 µM (active) | –
28 | CCCCCCCCCCCC(CC1OC(=O)C1CCCCCC)OC(=O)C(CC(C)C)NC=O (stereo not drawn) | – | inactive
